Shown are actives, neighbours in structure and some others; about 5.9% of the full set was active somewhere.
rCAG RNA binder – r(CAG) repeat RNA binding | inhibition, % at 3 µM | TO-PRO-1 dye displacement fluorescence | hit rate 1.3% among 370,000 | AID 651821;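 active = inhibition above the plate cutoff, the mean of all test compounds on that plate plus 3 SD, cut at about 35% in these data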;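 also: 0% = DMSO alone and 100% = 100 µM mitoxantrone as full dye displacement; higher means more dye released from RNA so lower well fluorescence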
Rtt109 Vps75 – inhibitors of Candida albicans Rtt109/Vps75 histone acetyltransferase | Q5AAJ8 | purified Rtt109/Vps75, ThioGlo CoA-SH fluorescence, 4 h | inhibition, % at 34.9 µM | hit rate 0.16% among 330,000 | AID 540336;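 active = inhibition of at least 50% in every replicate; inconclusive = best replicate reaches 50% inhibition but some replicates fall short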
Target sequence (Q5AAJ8 whole entry, looked up): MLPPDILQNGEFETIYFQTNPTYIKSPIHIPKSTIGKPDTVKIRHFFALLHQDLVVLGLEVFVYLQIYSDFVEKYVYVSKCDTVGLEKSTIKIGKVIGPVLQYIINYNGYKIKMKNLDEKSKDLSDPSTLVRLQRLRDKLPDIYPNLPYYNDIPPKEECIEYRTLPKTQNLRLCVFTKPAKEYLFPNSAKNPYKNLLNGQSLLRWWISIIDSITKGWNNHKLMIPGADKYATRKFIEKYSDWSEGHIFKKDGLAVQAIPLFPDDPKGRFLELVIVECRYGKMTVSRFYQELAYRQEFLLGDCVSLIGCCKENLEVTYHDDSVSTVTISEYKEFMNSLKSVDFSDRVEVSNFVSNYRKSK
ABHD5 PLIN5 PPI – inhibitors of human ABHD5-perilipin-5 interaction. Q00G26+Q8WTS1. Split G. princeps luciferase complementation, luminescence, 4 h. AID 602281. inhibition, % at 4 µM. hit rate 0.78% among 360,000;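 active = inhibition above the mean inhibition across every tested compound plus 3 SD, cut at about 22% in these data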;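 also: 0% = DMSO only wells and the 100% control is not disclosed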
LANA-H2B inh – blocks KSHV LANA binding to histone H2A/H2B; Q9QR71; cell-free LANA-H2A/H2B peptide, fluorescence polarization; inhibition, % (no concentration beside the values); hit rate 0.6% among 320,000; AID 2629; in the data active = inhibition mostly above about 10%, no sharp cut-off; inactive = mostly below about 6.7%
ALR H2O2 inh – inhibitors of human sulfhydryl oxidase ALR; P55789; purified ALR, DTT oxidation, H2O2 HRP-luminol luminescence; hit rate 3.8% among 290,000; inhibition, % (test concentration not listed); AID 485317;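 active = mean replicate inhibition above about 79%, with every replicate also reaching it, limit read from the data; inconclusive = only one of the two criteria met; inactive = mean below limit and not every replicate reaching it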
Target sequence (P55789 whole entry, looked up): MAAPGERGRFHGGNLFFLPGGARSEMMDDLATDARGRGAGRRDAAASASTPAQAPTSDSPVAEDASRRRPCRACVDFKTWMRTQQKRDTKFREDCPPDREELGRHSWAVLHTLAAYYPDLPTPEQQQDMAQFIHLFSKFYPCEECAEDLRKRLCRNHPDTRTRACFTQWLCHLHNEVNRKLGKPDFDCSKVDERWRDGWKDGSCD
PRMT1 FP inh – blocks human protein arginine methyltransferase 1 | Q99873 | recombinant PRMT1, activity-based probe fluorescence polarization | inhibition, % at 2.79 µM | hit rate 1.3% among 370,000 | AID 652257;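 active = inhibition above about 21% made by adding two undisclosed values, limit read from the data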
An asterisk follows results filed as active.

For CCc1nc2ccc(C(=O)Nc3cccc(NS(C)(=O)=O)c3)cn2c1N(CC)Cc1cccc(Br)c1 the results were rCAG RNA binder 5.5, ABHD5 PLIN5 PPI -0.1 and PRMT1 FP inh -4.5.
CCCCCN1CCCCC(NC(=O)c2cc(OC)c(OC)c(OC)c2)C1=O (stereo not given) was read as rCAG RNA binder -1.5 and PRMT1 FP inh 0.7.
COc1ccc(/C=C2\OC(=O)c3c(OC)cccc32)cc1OC was read as rCAG RNA binder 3.5, Rtt109 Vps75 -14.4, ABHD5 PLIN5 PPI 6.4, LANA-H2B inh -0.9, ALR H2O2 inh -13.3 and PRMT1 FP inh 4.2.
Screening COc1cc(/C=C2\C(=O)N(c3cccc(C(=O)O)c3)N=C2C)ccc1OCc1ccccc1 returned rCAG RNA binder 9.3, ABHD5 PLIN5 PPI -27.4 and PRMT1 FP inh -0.4.
Screening Oc1ccc(/C=N/N2CCCCC2)c(O)c1 returned rCAG RNA binder 0.7, Rtt109 Vps75 12.4, ABHD5 PLIN5 PPI -3.4, LANA-H2B inh 2.3, ALR H2O2 inh 97.7* and PRMT1 FP inh -2.1.
Screening Nc1c(C(=O)N2CCOCC2)cnn1Cc1ccccc1 returned rCAG RNA binder 5.1 and PRMT1 FP inh 0.5.
`Cc1nc2c(C)cccc2cc1C(=O)N/N=C/c1cccc([N+](=O)[O-])c1` gave rCAG RNA binder 3.0, Rtt109 Vps75 -13.1, ABHD5 PLIN5 PPI -0.1, LANA-H2B inh -4.1, ALR H2O2 inh 98.1* and PRMT1 FP inh -1.9.
CN(C)CCOC(c1ccccc1)c1ccccc1 (tested in a mixture with another compound) was read as rCAG RNA binder -1.2, Rtt109 Vps75 1.2, ABHD5 PLIN5 PPI -2.2, LANA-H2B inh 12.6* and PRMT1 FP inh 2.5.
For O=C(O)CSc1cc(NS(=O)(=O)c2ccc(Cl)cc2)c2ccccc2c1O the results were rCAG RNA binder 37.0*, Rtt109 Vps75 -13.0, ABHD5 PLIN5 PPI 4.8, LANA-H2B inh -1.2, ALR H2O2 inh 7.7 and PRMT1 FP inh 43.9*.
`CC(C)C(c1nnnn1C1CCCC1)N1c2ccccc2CC1C` (stereo not given) gave rCAG RNA binder -0.1, Rtt109 Vps75 -7.2, ABHD5 PLIN5 PPI 5.1, LANA-H2B inh 0.3, ALR H2O2 inh 98.6* and PRMT1 FP inh 9.7.
For Cc1cccc(-n2c(=S)[nH]c3c(oc4ccccc43)c2=O)c1 the results were rCAG RNA binder 5.8, Rtt109 Vps75 -4.2, ABHD5 PLIN5 PPI -1.8, LANA-H2B inh -1.8, ALR H2O2 inh 89.6* and PRMT1 FP inh 3.0.
CCOc1ccc2nc(SC3CC(=O)N(c4ccc(OC)cc4)C3=O)sc2c1 (stereo not given) was read as rCAG RNA binder 1.3, Rtt109 Vps75 -10.4, ABHD5 PLIN5 PPI -1.1, LANA-H2B inh 0.3, ALR H2O2 inh 1.8 and PRMT1 FP inh 7.1.
`CCOc1ccc(N2C(=O)CC(Sc3nc(C)cc(C)n3)C2=O)cc1` (stereo not given) gave rCAG RNA binder -6.1, Rtt109 Vps75 46.2, ABHD5 PLIN5 PPI -2.2, LANA-H2B inh 2.2, ALR H2O2 inh 2.9 and PRMT1 FP inh 2.4.
CCOc1ccc(CCNC(=O)C(O)c2ccccc2)cc1 (stereo not given) was read as rCAG RNA binder -3.6, Rtt109 Vps75 -1.4, ABHD5 PLIN5 PPI -5.6, LANA-H2B inh 2.0, ALR H2O2 inh 98.9* and PRMT1 FP inh -3.5.
Screening COc1ccc(CSc2nnc(C)n2N)cc1Br returned rCAG RNA binder -0.4, Rtt109 Vps75 0.5, ABHD5 PLIN5 PPI -4.4, LANA-H2B inh -0.1, ALR H2O2 inh -17.4 and PRMT1 FP inh -2.3.
Screening N[C@@H](Cc1ccccc1)c1nnc(SCc2ccccc2Cl)o1 returned rCAG RNA binder -1.2, Rtt109 Vps75 2.1, ABHD5 PLIN5 PPI -2.2, LANA-H2B inh 9.1, ALR H2O2 inh 98.4* and PRMT1 FP inh 1.3.
`O=C(c1ccc(Cl)cc1)N1CCC(N2CCC(C(=O)N3CCOCC3)CC2)CC1` gave rCAG RNA binder 2.8, Rtt109 Vps75 -8.8, ABHD5 PLIN5 PPI 1.4, LANA-H2B inh 0.1, ALR H2O2 inh -14.5 and PRMT1 FP inh -5.6.
CN(C)CCOC(c1ccccc1)c1ccccc1 was read as rCAG RNA binder 3.0, Rtt109 Vps75 -3.1, ABHD5 PLIN5 PPI -11.3, LANA-H2B inh 6.6, ALR H2O2 inh -10.4 and PRMT1 FP inh -5.3.
`COC(=O)C1C(O)=C(C(C)=N)C(=O)CC1(C)C` (stereo not given) gave rCAG RNA binder -3.3, Rtt109 Vps75 -7.4, ABHD5 PLIN5 PPI -11.2, LANA-H2B inh 8.2, ALR H2O2 inh 97.7* and PRMT1 FP inh -1.7.
`CN(C)c1ccc(NS(=O)(=O)c2cc3c4c(c2)CC(=O)N4CCC3)cc1` gave rCAG RNA binder 25.5, Rtt109 Vps75 inconclusive, ABHD5 PLIN5 PPI 12.6, LANA-H2B inh 1.6, ALR H2O2 inh 99.3* and PRMT1 FP inh 2.8.
For COc1ccc(OC)c(CNS(=O)(=O)c2ccccc2Br)c1 the results were rCAG RNA binder 1.7 and PRMT1 FP inh 2.0.
For Cc1ccc(-c2nnc(SCC(=O)Nc3ccc4c(c3)OCCO4)n2-c2ccc(C)cc2)cc1 the results were rCAG RNA binder 9.0 and PRMT1 FP inh 0.8.
CN=c1scc(C)n1/N=C/c1ccc(O)c(O)c1O was read as rCAG RNA binder 21.9, Rtt109 Vps75 24.3, ABHD5 PLIN5 PPI -15.2, LANA-H2B inh 6.6, ALR H2O2 inh 99.9* and PRMT1 FP inh 26.1*.
C/C(N)=C(/C#N)C(=O)CSc1cc(C)c2cc(C)cc(C)c2n1 was read as rCAG RNA binder 5.2, Rtt109 Vps75 -3.0, ABHD5 PLIN5 PPI 5.2, LANA-H2B inh -1.1, ALR H2O2 inh 96.3* and PRMT1 FP inh -3.3.
`CCc1nn(CC(=O)Nc2ccc(Br)c(C)c2)c(=N)s1` gave rCAG RNA binder 2.1, Rtt109 Vps75 15.4, ABHD5 PLIN5 PPI 4.4, LANA-H2B inh -0.3, ALR H2O2 inh 98.6* and PRMT1 FP inh -3.6.
Screening CNc1c(N)c(=O)oc2ccccc12 returned rCAG RNA binder 0.9, Rtt109 Vps75 2.0, ABHD5 PLIN5 PPI -2.5, LANA-H2B inh 1.6, ALR H2O2 inh 92.5* and PRMT1 FP inh -1.1.
Screening C=CCN1C(=O)[C@@H](CC(=O)N2CCN(C(=O)c3ccco3)CC2)[C@]2(C(=O)OCC)CCCCC/C=C/12 returned rCAG RNA binder 2.9 and PRMT1 FP inh -1.2.
`CCOC(=O)[C@]12CCCC=C1N(CCCOC)C(=O)[C@@H]2CC(=O)NCc1ccc(C)o1` gave rCAG RNA binder -1.7 and PRMT1 FP inh -0.3.
Screening Cn1c(CCNC(=O)c2ccc(Cl)cc2)n[nH]c1=S returned rCAG RNA binder 0.8, Rtt109 Vps75 -2.3, ABHD5 PLIN5 PPI 2.5, LANA-H2B inh 7.1, ALR H2O2 inh 96.4* and PRMT1 FP inh -0.1.
COc1ccc(CCNC(=O)CSc2c[nH]c3ccccc23)cc1OC was read as rCAG RNA binder 2.5, Rtt109 Vps75 -2.5, ABHD5 PLIN5 PPI 2.0, LANA-H2B inh 1.0, ALR H2O2 inh 97.2* and PRMT1 FP inh 4.5.

Screening data deposited in PubChem BioAssay by several laboratories.
